# Calls of active or inactive are those of the source.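 How the source made its calls: active means inhibition above 20% together with a positive visual image hit; inconclusive means visual image hit but inhibition not above 20%; inactive means no visual image hit.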
# Assay: inhibitors of TNFa-induced NFkB p65 translocation, primary screen, imaging, HUVEC, MLSMR starter and 10KST1 sets (AID 438);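 further: compound added about 3h40 before a 20 min TNFalpha stimulation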;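 on inhibition: signal is the nuclear over cytoplasmic p65 intensity ratio per well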
# Details: HUVEC TNFa-induced p65 nuclear translocation; cell count: measured here: nuclei count (cytotoxicity indicator), at 2.08 µM; inhibition: at 2 µM, stronger effect = higher value, 0% TNFa-plus-vehicle, 100% no-TNFa wells
SMILES,cell count,inhibition
Fc1ccccc1Cn1nnc2c(-n3ccnc3)ncnc21,573,-1.6% (inactive)
O=C(c1ccc(Br)o1)N1CCN(c2ccc3nnc(-c4ccccc4)n3n2)CC1,634,-0.5% (inactive)
CC1Cc2nc(SCC(=O)Nc3nccs3)n(C)c(=O)c2S1 (configuration not stated),584,12% (inactive)
CCOc1cc(-c2nc(-c3ccc(C)nc3OCC)no2)cc(OCC)c1OCC,612,0% (inactive)
CCn1c(C(C#N)/C(=N\S(=O)(=O)c2cccs2)c2ccccc2)nc2ccccc21 (configuration not stated),694,25.4% (active)
O=C(c1cnn2c1NC(c1ccco1)CC2C(F)(F)F)N1CCN(c2cccc(Cl)c2)CC1 (configuration not stated),313,-3.8% (inactive)
Oc1ccc(Cl)cc1-c1cc(-c2ccccc2)n[nH]1,524,-11.4% (inactive)
Cc1cccc(-c2cc3nc4c(c(N5CCOCC5)n3n2)CCCC4)c1,621,-7.5% (inactive)
CCc1nnc(NC(=O)c2cc3ccccc3oc2=O)s1,597,-9.6% (inactive)
O=C(CCS(=O)(=O)c1cccc2nonc12)Nc1cccc2c1CCCC2,500,-1.9% (inactive)
Cc1nn(-c2ccc(F)cc2)c2c1cc(C#N)c1nc3ccccc3n12,664,9.6% (inactive)
Oc1c(C(c2ccccc2)N2CCc3ccccc3C2)sc2ncnn12 (configuration not stated),651,1.3% (inactive)
O=C1CN(C(=O)COC(=O)c2ccccc2NC(=O)c2ccco2)c2ccccc2N1,271,-3.3% (inactive)
COc1cccc(-c2noc(C3CCCN(C(=O)Cc4ccccc4)C3)n2)c1 (configuration not stated),276,-2.8% (inactive)
CCCCCn1c(CN2CCN(C)CC2)nc2c1c(=O)n(C)c(=O)n2C,521,-1.4% (inactive)
CC(C)OC(=O)c1cccc(C(=O)O)n1,441,4.6% (inactive)
CC1CCCCN1CCNS(=O)(=O)c1ccc2c(c1)oc(=O)n2C (configuration not stated),248,0.3% (inactive)
CCCc1nnc2n1N=C(c1ccc(-c3cc(Cl)ccc3Cl)o1)CS2,248,6.2% (inactive)
COc1cccc(CNc2nc3nc(C)c(Cl)c(C)n3n2)c1,343,2.8% (inactive)
COc1ccc(CNc2nc(NCc3ccc(OC)cc3)n(S(C)(=O)=O)n2)cc1,292,-0.9% (inactive)
COc1cccc(NC(=O)N(Cc2ccco2)C(C)c2cccs2)c1 (configuration not stated),734,-12.7% (inactive)
Cc1nnc(SCC(=O)NCc2ccccc2)s1,513,-11.9% (inactive)
O=C(c1ccco1)N1CCN(CC2CC3C=CC2C3)CC1 (configuration not stated),269,-10.4% (inactive)
CCOC(=O)CSc1nnc2n1C(C)(C)Cc1ccccc1-2,305,-0.9% (inactive)
CCN(CC)CCN1C(=O)C(=O)/C(=C(/O)c2c(C)[nH]c(C(=O)OC)c2C)C1c1ccccc1OC (configuration not stated),280,1% (inactive)
CCOC(=O)C(C)(C)Sc1nc2c(cnn2-c2ccc(C)cc2)c(=O)[nH]1,387,-1.6% (inactive)

# Reference: PubChem BioAssay
